GALK inhibitor: galactokinase (human) inhibition. Purified GALK, Kinase-Glo residual ATP luminescence. Potency, µM (series often up to 57.5 µM), without a hit: top-dose activity change, negative = inhibition, usual class: inhibitors. 270,000 tested, 0.007% active. AID 1868; note: potency is the fitted concentration of half-maximal effect
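Human GALK (5 nM) with 35 uM ATP and 100 uM galactose in 20 mM HEPES pH 8.0, 5 mM MgCl2, 60 mM NaCl, 1 mM DTT, 0.01% BSA. After 1 h at room temperature, leftover ATP was read by Kinase-Glo Plus luminescence.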
Coupling enz: inhibits coupling enzyme system, counter-screen for aldolase hits; coupling enzyme system counterscreen, AmpLite Red fluorescence; activity change, negative = inhibition, % at 58.2 µM, hits read low; 290,000 tested, 0.67% active; in the data active = activity change below about -30%
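Activity here indicates interference with the coupling reaction, not aldolase inhibition. Compounds at 57.5 uM final met coupling enzymes for 10 min at RT; substrate and AmpLite Red detection followed, with a 525/598 nm fluorescence read after 20 min.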
rTrxR1 inhibitor: blocks rat thioredoxin reductase 1. 390,000 tested, 1% active. recombinant rTrxR1, NADPH fluorescence consumption, selenite substrate. Potency, µM (series often up to 114 µM), for inactives: top-dose activity change, negative = inhibition, usual class: inhibitors. O89049; note: potency is the fitted concentration of half-maximal effect; nearly all actives have a fitted effect of over 65% in size
Target sequence (O89049 whole entry, looked up): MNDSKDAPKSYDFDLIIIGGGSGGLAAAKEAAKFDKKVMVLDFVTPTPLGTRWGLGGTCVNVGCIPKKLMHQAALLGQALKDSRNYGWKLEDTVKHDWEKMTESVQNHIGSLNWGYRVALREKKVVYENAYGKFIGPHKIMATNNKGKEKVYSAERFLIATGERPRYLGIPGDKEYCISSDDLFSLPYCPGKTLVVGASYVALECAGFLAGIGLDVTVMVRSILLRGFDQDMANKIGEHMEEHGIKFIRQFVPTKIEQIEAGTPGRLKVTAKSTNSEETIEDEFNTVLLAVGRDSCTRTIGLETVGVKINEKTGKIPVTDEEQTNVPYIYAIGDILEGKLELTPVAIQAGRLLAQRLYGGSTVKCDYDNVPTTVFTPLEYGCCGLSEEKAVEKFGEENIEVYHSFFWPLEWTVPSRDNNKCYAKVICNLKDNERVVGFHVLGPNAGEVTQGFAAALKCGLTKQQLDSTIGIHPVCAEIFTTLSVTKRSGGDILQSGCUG
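Rat TrxR1 (90 nM in the dispensed reagent) was pre-reduced with 400 uM NADPH for 5 min at room temperature, then incubated with compound for 15 min. After 400 uM selenite was added, NADPH fluorescence (Ex 340/Em 450 nm) was followed for 8 min.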
TrxR1 substrate: substrates of rat thioredoxin reductase 1; O89049; purified TrxR1 substrate turnover, NADPH consumption readout; Potency, µM (doses to about 114 µM), for the others: at the top dose activity change, negative = substrate turnover; 390,000 tested, 0.01% active; note: potency is the fitted concentration of half-maximal effect; nearly all actives have a fitted effect of over 50% in size
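Rat TrxR1, dispensed at 90 nM, was prereduced with 400 uM NADPH (final) for 5 min at ~22 deg C, then incubated with compound 15 min before 400 uM selenite. A first-read NADPH fluorescence drop versus no-compound background flagged substrates.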
RORg inh: inhibitors of mouse ROR gamma transcriptional activity | 310,000 tested, 5.4% active | Potency, µM (doses to about 53.6 µM), for inactives: top-dose activity change, negative = inhibition, usual class: inhibitors | Drosophila S2 Gal4-RORgamma UAS-luciferase reporter, 20 h | P51450; note: potency is the fitted concentration of half-maximal effect; nearly all actives have a fitted effect of over 60% in size
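ROR gamma transcriptional activity was tracked as Gal4-UAS luciferase output in stably transfected Drosophila Schneider cells, with compound added 1 hr before 700 uM copper sulfate induction and a 20 hr ambient-temperature incubation.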
Gal4-VP16 FLuc: inhibits Gal4-VP16 luciferase reporter, ROR gamma counter-screen; Drosophila S2 Gal4-VP16 UAS-luciferase, luminescence, 20 h; Potency, µM (series often up to 53.6 µM), for the others: top-dose activity, negative = inhibition, hits mostly inhibitors; 310,000 tested, 3.5% active;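 note: Gal4-VP16 expression switched on by copper sulfate through the metallothionein promoter; potency is the fitted concentration of half-maximal effect; nearly all actives have a fitted effect of over 50% in size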
The depositor's hits bear a star; ? = inconclusive; / = no result shown; [ ] = remark or other dose. Compounds with a hit are over-represented: about 5.9% of the library has one in this group of screens. Unless noted, calls come from the whole dose curve; as a rule, active = well fitted curve in the direction sought with a large enough effect; inconclusive = small, poorly fitted or top-dose-only effect, or another doubt; inactive = no such curve, though single readings can be large; an effect the other way counts as inactive or inconclusive. % is set by controls: 0 for no effect and ±100 for the full control effect.

SMILES	GALK inhibitor	Coupling enz	rTrxR1 inhibitor	TrxR1 substrate	RORg inh	Gal4-VP16 FLuc
Cc1ccc(Cn2c(C(CO)Nc3nc(-c4ccc(F)cc4)cs3)nc3ccccc32)cc1 (stereo unspecified)	/	/	3.7%	-10.9%	/	/
C/C(=N\NC(=O)C1COc2ccccc2O1)c1ccc(C)o1 (stereo unspecified)	0.5%	-0.2	19.5%[57.1 µM]	2.4%[57.1 µM]	-9.4%	7.3%
CCCc1nc2ccccc2c(=O)n1/N=C/c1c(C)[nH]n(-c2ccc(C)cc2)c1=O	1.4%	7.5	13.2%[57.1 µM]	9.0%[57.1 µM]	12.6µM*	?
Cn1c(OCc2cccnc2)nc2c1c(=O)n(Cc1ccccc1)c(=O)n2C	1.2%	0.0	13.7%[57.1 µM]	-2.4%[57.1 µM]	11.2µM*	6.31µM*
Cc1cc(C)nc(N/N=C/c2ccco2)n1	-0.2%	2.3	-17.2%	-6.9%	23.0%	14.3%
c1ccc(-c2noc(C3CCC3)n2)nc1	6.8%	3.0	18.2%[2.29 µM]	5.1%[57.1 µM]	4.5%	16.3%
Cc1cc(OCC(=O)Nc2ccncc2)ccc1Cl	6.5%	1.3	14.1%[57.1 µM]	-10.1%	?	11.2µM*
COc1ccc(C(=O)NC(=S)Nc2ccc([N+](=O)[O-])cc2C)cc1OC	0.4%	-0.7	?	0.1%	15.8µM*	?
Cc1ccc(C(NC(=O)C(C)C)c2cc([N+](=O)[O-])c3cccnc3c2O)cc1 (stereo unspecified)	/	-6.6	11.7%[57.1 µM]	-7.8%[57.1 µM]	2.24µM*	?
O=C(OCC(=O)N1N=C(c2ccc(Cl)cc2)CC1c1ccco1)c1cccnc1 (stereo unspecified)	/	/	7.08µM*	-0.2%	/	/
Cn1c(=O)oc2cc(S(=O)(=O)NC3CCCc4ccccc43)ccc21 (stereo unspecified)	1.7%	5.0	9.0%[57.1 µM]	9.0%[57.1 µM]	-11.7%	-14.9%
Cc1cccc(NC(=S)NCc2cccs2)c1	1.6%	-0.1	3.7%[57.1 µM]	-1.2%[57.1 µM]	6.31µM*	?
CCc1ccc(/C=C/C(=O)c2cc(Br)ccc(=O)c2O)cc1	-1.0%	-0.4	?	-11.1%	?	?
CN1c2ccccc2C(C)(C)C12C=Nc1c(cc(N3CCOCC3)c3ccccc13)O2 (stereo unspecified)	-1.3%	-65.9*	7.2%	-16.4%	?	?
CCOc1ccccc1NC(=O)CCS(=O)(=O)c1cccs1	-1.4%	1.5	-9.1%	0.8%	39.4%	-9.3%
O=C(/C=C/c1ccco1)NCc1ccco1	7.0%	2.3	70.8µM*	-6.3%	19.1%	10.9%
CC(C)(C)S(=O)(=O)c1ccc2nc3c(n2c1)CCCC3	-1.9%	-1.7	0.7%	65.1%	-26.1%	-4.6%
C/C(CC(=O)Nc1ccc(Cl)cc1C(F)(F)F)=N\NC(N)=S	0.3%	-1.0	-0.4%[57.1 µM]	2.5%	12.6µM*	?
COc1ccc(CCNC(=O)[C@@H]2C[C@H]2c2ccccc2)cc1OC	-2.5%	1.7	11.9%[57.1 µM]	4.7%[57.1 µM]	23.0%	-8.9%
CCN(CC(=O)NC1CCS(=O)(=O)C1)S(=O)(=O)c1cc([N+](=O)[O-])ccc1C (stereo unspecified)	/	/	8.9%	-0.9%	/	/
Cc1c(C(=O)Nc2cccc(C(F)(F)F)c2)oc2ccc3c(c12)C(=O)CC(C)(C)O3	/	/	8.7%	16.7%	/	/
CC1CCCCN1S(=O)(=O)c1ccc(C(=O)Nc2nnc(C3=COCCO3)o2)cc1 (stereo unspecified)	3.3%	/	4.4%	-7.4%	0.891µM*	1.26µM*
c1ccc(CN2CCN(c3nc(-c4ccccn4)nc4ccccc34)CC2)cc1	2.2%	-2.6	13.0%[57.1 µM]	10.7%[57.1 µM]	1.41µM*	2.82µM*
C=CCNCCCOc1ccc(C)cc1Br	0.8%	2.6	6.8%[57.1 µM]	6.3%[57.1 µM]	-6.5%	-6.8%
CC(Sc1nnc(-c2ccco2)n1N)C(=O)NCC1CCCO1 (stereo unspecified)	/	/	?	0.5%	/	/
SMILES	GALK inhibitor	Coupling enz	rTrxR1 inhibitor	TrxR1 substrate	RORg inh	Gal4-VP16 FLuc
Clc1cccc(Cl)c1CNc1ccc(N2CCCC2)cc1	-0.1%	-14.0	3.55µM*	5.4%[57.1 µM]	-10.3%	-5.0%
Cc1ccc2cc(CN(C(=O)c3ccco3)c3cccc(C)c3C)c(=O)[nH]c2c1	-0.8%	1.2	17.8µM*	6.0%	-4.8%	-1.7%
Oc1[nH]c2c(Cl)cc(Cl)cc2c1N=NC(=S)NCC1CCCO1 (stereo unspecified)	0.9%	-1.9	2.9%[57.1 µM]	6.0%[57.1 µM]	1.26µM*	1.12µM*
CCOC(=O)C(=O)C1=C(N2CCOCC2)/C(=C\c2ccc(F)cc2)CC1	0.8%	0.3	?	-5.8%	28.4%	-26.9%
COc1ccc(N2CCN(C(=O)COC(=O)[C@@H](NC(=O)c3c(F)cccc3F)C(C)C)CC2)cc1	/	/	-9.0%	-5.6%	/	/
CCOc1ccc(C(=O)c2cn(CC(=O)Nc3ccc(Cl)cc3)c3cc4c(cc3c2=O)OCCO4)cc1	/	/	4.1%	0.0%	/	/
COc1ccc(OCC(=O)Nc2cc3oc4ccccc4c3cc2OC)cc1	2.1%	-5.2	15.8%[57.1 µM]	19.8%	-19.2%	-6.4%
COc1ccc(CCNC(=O)CS(=O)Cc2nc(-c3cccs3)oc2C)cc1OC (stereo unspecified)	-0.5%	/	39.8µM*	2.6%	5.7%	10.9%
COC(=O)C(C)Sc1ccc2nnc(-c3ccc(F)cc3)n2n1 (stereo unspecified)	-1.8%	3.8	0.9%	6.1%	-39.3%	6.0%
S=C(NCCc1ccccc1)Nc1ccc(Cl)cc1Cl	0.5%	-0.2	-20.6%	-9.5%	3.98µM*	15.8µM*
CC(C)CC1(C)NC(=O)NC1=O (stereo unspecified)	-0.2%	0.3	3.9%[57.1 µM]	-7.7%[57.1 µM]	-5.8%	-14.9%
Cc1cnc(CNc2nc(-c3ccc(N(C)C)cc3)nc3ccccc23)cn1	/	0.1	/	/	?	11.2µM*
Cc1[nH]c2ccccc2c1C(=O)C(=O)N(C)C1CCCCC1	-0.4%	-0.5	10.3%	-5.2%	-37.5%	12.7%
Cc1cc(NC(=S)NC(=O)C2CC2)ccc1Br	0.0%	-0.6	44.7µM*	1.8%	2.51µM*	2.51µM*
N#CCCN(Cc1cccnc1)C(=S)NC(=O)c1ccc(S(=O)(=O)N2CCCC2)cc1	-3.2%	-0.6	-9.6%[57.1 µM]	-7.4%	2.51µM*	?
Cc1nn(-c2ccccc2)c2nc(-c3ccco3)cc(C(=O)O)c12	0.0%	11.1	?	-18.3%[57.1 µM]	18.8%	10.2%
Cc1cc(C)nc(/N=C(\N)Nc2ccccc2-c2ccccc2)n1	6.4%	-17.2	28.0%	18.7%	?	12.6µM*
CCOc1ccccc1NC(=O)CSc1nc2c([nH]c3ccccc32)c(=O)n1-c1ccccc1	/	/	23.2%[57.1 µM]	2.1%[57.1 µM]	/	/
CC(=O)c1cccc(N=C2NC(=O)C(CO)(CO)S2)c1	0.6%	1.1	1.9%	1.7%	-28.0%	3.4%
C/C(=N\Nc1nc2ccccc2[nH]1)c1ccc2c(c1)OCCO2	1.9%	2.4	4.3%[57.1 µM]	0.2%[57.1 µM]	7.08µM*	?
CC(C)c1ccccc1NC(=S)NC(C)c1ccccc1 (stereo unspecified)	0.0%	0.0	-1.0%[57.1 µM]	4.7%[57.1 µM]	?	?
